FLuc counter – firefly luciferase modulation, counter-screen for miR-21 project. AID 588342. purified FLuc, Km substrates, luminescence inhibition. Potency, µM (titrated, usually from 57.5 µM), usual class: inhibitors. P08659. hit rate 6.9% among 360,000; also: nearly all actives have a fitted effect of over 55% in size
Target sequence (P08659 whole entry, looked up): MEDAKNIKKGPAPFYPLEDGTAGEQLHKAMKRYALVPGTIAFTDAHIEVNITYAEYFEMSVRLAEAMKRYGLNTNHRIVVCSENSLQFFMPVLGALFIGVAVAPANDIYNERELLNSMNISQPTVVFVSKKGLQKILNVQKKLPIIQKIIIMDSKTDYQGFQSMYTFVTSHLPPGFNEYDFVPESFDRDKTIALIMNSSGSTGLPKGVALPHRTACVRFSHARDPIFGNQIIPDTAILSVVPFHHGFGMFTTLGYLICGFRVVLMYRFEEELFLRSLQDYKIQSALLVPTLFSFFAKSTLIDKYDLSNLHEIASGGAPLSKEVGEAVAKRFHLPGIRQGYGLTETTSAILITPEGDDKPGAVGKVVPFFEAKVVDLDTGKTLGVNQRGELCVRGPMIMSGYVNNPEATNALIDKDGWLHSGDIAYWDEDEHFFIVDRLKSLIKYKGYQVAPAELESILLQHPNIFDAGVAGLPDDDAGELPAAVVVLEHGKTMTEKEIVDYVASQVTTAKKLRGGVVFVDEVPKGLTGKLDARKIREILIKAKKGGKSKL
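Biochemical qHTS of compounds, final roughly 60 µM downward over six points, against 10 nM purified firefly luciferase using Km concentrations of substrates (10 uM D-luciferin, 10 uM ATP) in Tris acetate pH 7.5 buffer; luminescence output.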
NPC1 prom act – activators of NPC1 promoter; hit rate 2.4% among 320,000; Huh7 NPC1 promoter luciferase reporter, 24 h; AID 485313; Potency, µM (series often up to 9.22 µM), hits mostly activators; also: nearly all actives have a fitted effect of over 60% in size
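Huh7 reporter cells (NPC1 promoter driving luciferase) are dosed with compound for 24 h at 37 °C, 5% CO2; luciferase detection reagent is then added and luminescence measured after 10 min at ambient temperature.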
Rab9 promoter act – activators of Rab9 promoter; Huh7 Rab9 promoter-luciferase reporter, luminescence, 24 h; Potency, µM (titrated, usually from 9.22 µM), actives largely listed as activators; hit rate 2.8% among 320,000; AID 485297; also: nearly all actives have a fitted effect of over 60% in size
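Cells were plated at 1500 per well in reduced-serum medium with 10% FBS and left 2 h. Compound in DMSO was then added for 24 h at 37 °C. Reporter signal was read by luminescence after 10 min with luciferase detection reagent.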
ELG1 genotox – inducers of genotoxicity in HEK293T ELG1-luciferase cells | AID 504466 | HEK293T ELG1-luciferase reporter, luminescence, 16 h | Potency, µM (highest dose often 46 µM), hits mostly activators | hit rate 1.3% among 330,000; also: nearly all actives have a fitted effect of over 60% in size
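DMSO vehicle served as control against compound-treated ELG1-luciferase HEK293T cells; exposure lasted 16 hr at 37 °C and 5% CO2, followed by ONE-Glo luminescence detection after 30 min.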
SMN2 splice enh – increases expression of the SMN2 splice variant; HEK293 SMN2-luciferase splicing reporter, luminescence, 30-36 h; Potency, µM (highest dose often 46.1 µM), usual class: activators; hit rate 2.8% among 210,000; also: nearly all actives have a fitted effect of over 55% in size
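qHTS luciferase splicing reporter: luminescence rises when SMN2 exon 7 is included in transfected HEK293 cells. Compound exposure lasted 30-36 h at 37C, with 4.5 mM final sodium butyrate as control, followed by a ONE-Glo read.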
A number is an active result; – = inactive; ? = inconclusive; · = not tested or not shown. Only some compounds are listed: those with a hit (about 7.4% of all), similar ones and a draw of the others. Calls follow the shape of the dose curve; as a rule, active = well fitted curve in the direction sought with a large enough effect; inconclusive = small, poorly fitted or top-dose-only effect, or another doubt; inactive = no such curve, though single readings can be large; an effect the other way counts as inactive or inconclusive.

SMILES | FLuc counter | NPC1 prom act | Rab9 promoter act | ELG1 genotox | SMN2 splice enh
S=c1[nH]nc(-c2cccs2)n1/N=C/c1cn(-c2ccccc2)nc1-c1ccccc1 | 3.4µM | – | – | – | ·
N#Cc1c(/N=C/c2ccc(-c3ccccc3C(=O)O)o2)sc2c1CCCC2 | 0.76µM | 1.8µM | 0.71µM | 15µM | ·
Cc1ccc(N2C(=O)CC(Sc3ccccc3C(=O)O)C2=O)cc1C (centres undefined) | – | – | – | – | –
COc1ccc2oc(C(=O)OCC(=O)Nc3cccc(S(=O)(=O)N4CCOCC4)c3)c(C)c2c1 | ? | – | – | – | ·
CC(C)(C)NC(=O)CN(C(=O)c1csnn1)c1cccc2c1CCCC2 | – | – | – | – | –
C=CCOc1c(Br)cc(/C=N/Nc2ccc(C(=O)O)cc2)cc1OCC | 30µM | 2.8µM | 3.5µM | ? | 8.9µM
O=C(Nc1nnc(S(=O)(=O)N2CCCC2)s1)c1cccc([N+](=O)[O-])c1 | 15µM | – | – | – | ·
Cc1ccnc(Nc2nc(-c3c(C)nc4sccn34)cs2)c1 | 8.5µM | – | – | – | –
c1ccc2c(c1)Cc1cc3cc4c(cc3nc1-2)OCO4 | · | · | · | · | 0.501µM
COc1ccc(CNc2ccc3c(c2)nc(C)n3C)cc1 | 9.5µM | 2.5µM | 1.4µM | ? | 11µM
Cc1nn(C)c2c1c(C(F)(F)F)cc(=O)n2C(C)C(=O)NCCc1ccccc1 (centres undefined) | – | · | · | · | ·
COc1cc(NC(=O)Cn2c(=O)n(-c3cccc(C)c3)c(=O)c3c(C)c(C)sc32)cc(OC)c1 | – | – | – | – | –
COc1cc(SC)ccc1C(=O)Nc1ccc2c(c1)CCC2 | 2.1µM | 4µM | 4µM | ? | ·
O=C(c1ccc(Cl)cc1)c1coc2ccc(O)cc12 | 3.8µM | ? | ? | – | –
CN=c1scc(-c2ccc([N+](=O)[O-])cc2)n1/N=C/c1ccco1 | ? | ? | 0.398µM | ? | ·
COc1ccc(NC(=O)Nc2nnc(Cc3ccc(F)cc3)s2)cc1 | – | – | – | ? | ·
Cc1ccc(NC(=O)CSCc2ccco2)cc1 | 15µM | ? | 4µM | ? | 13µM
CCOC(=O)C1=NN(C(=O)c2ccc(OC)cc2)C(O)(c2ccc(Cl)cc2)C1 (centres undefined) | – | – | – | – | –
CC(=O)c1ccc(NC(=O)C(C)n2nc(-c3ccccc3)ccc2=O)cc1 (centres undefined) | – | · | · | · | –
COc1ccc(/C=C/C(=O)N2CCN(S(=O)(=O)c3ccccc3Br)CC2)cc1OC | · | · | · | – | ·
COc1ccc(-c2nnc(SCC(=O)c3cc(C)n(Cc4cccs4)c3C)o2)cc1 | ? | – | – | – | –
c1cncc(-c2nnc(-c3cccnc3)nn2)c1 | ? | – | – | – | –
O=C(COc1cccc2ccccc12)NNC(=O)c1cnccn1 | – | – | – | – | –
CC(C)(C)NC(=O)Nc1ccc2nccnc2c1 | 24µM | 3.5µM | 3.5µM | ? | ?
O=C(COC(=O)c1ccccc1Br)NCC1CCCCC1 | · | · | · | – | ·
SMILES | FLuc counter | NPC1 prom act | Rab9 promoter act | ELG1 genotox | SMN2 splice enh
COc1ccc(OCc2nnc(SCC(=O)c3c(N)n(C)c(=O)n(C)c3=O)n2-c2ccccc2F)cc1 | – | – | – | – | –
COc1ccc(CCNc2cc(C)nc3c(-c4ccccc4)cnn23)cc1OC | – | – | – | – | –
COc1ccc(NC(=O)c2coc(C)c2)cc1 | 24µM | ? | ? | ? | ·
COC(=O)c1sccc1OCc1cccc(OC)c1 | ? | – | – | – | –
O=C(NC1CCCCC1)N1CCc2ccccc21 | 19µM | ? | ? | 14.6µM | 12.6µM
CCOC(=O)c1c(/N=C/N(C)C)sc(/C=N/Nc2ccccc2)c1-c1ccccc1 | – | – | – | – | –
COc1ccc(-c2noc(CC(=O)Nc3cc(OC)ccc3OC)n2)cc1 | – | · | · | · | ·
CS(=O)(=O)Oc1ccc2c(c1)O/C(=C\C=C\c1ccccc1)C2=O | 7.6µM | – | – | – | ·
COc1ccc(CCC(C)N(C)Cc2ccccc2)cc1 (centres undefined) | – | – | – | – | ·
O=C(NCc1ccccn1)Nc1cccc(Cl)c1 | 19µM | – | – | ? | –
COc1ccc(C2(c3ccc(OC)cc3)NC(=O)N(CC(=O)N3CCOCC3)C2=O)cc1 | – | – | – | – | ·
CC(=O)Nc1sc2c(c1C#N)CCC(C)C2 (centres undefined) | ? | – | – | – | –
C/C(=N\NC(=O)c1cc(Br)ccc1O)c1ccccn1 | 17µM | ? | ? | 21µM | ·
Cc1cc(C)c2nc(-c3ccccn3)cc(C(=O)Nn3cnnc3)c2c1 | 19µM | – | – | – | –
O=C(Nc1ccc(Cl)c(Cl)c1)Nc1cc(S(=O)(=O)N2CCOCC2)ccc1N1CCCC1 | – | – | – | – | –
CCC(=O)NC(=S)Nc1cccc(NC(=O)c2ccccc2C)c1 | ? | – | – | – | –
O=C(CN1C(=O)/C(=C2/SC(=S)N(CCS(=O)(=O)O)C2=O)c2ccccc21)Nc1cccc(Br)c1 | · | · | · | – | ·
CCOC(=O)CSc1nc2c(sc(=S)n2-c2ccccc2OC)c(=O)n1Cc1ccco1 | – | – | – | – | –
CC(=O)Nc1ccc(C(=O)N/N=C/c2ccccc2OCc2ccccc2)cc1 | 17µM | – | – | – | –
Cc1ccccc1-n1c(SCC(=O)c2cc(C)n(C)c2C)nnc1-c1ccncc1 | – | – | – | – | –
O=C(CN1CCN(c2ccccc2O)CC1)Nc1ccc2c(c1)CCC2 | – | – | – | – | ·
CN(C)c1ccc(C(=O)c2ccccc2)cc1 | 11µM | ? | 3.2µM | – | –
CC1(C(=O)NC2CCCCC2)Cc2ccccc2C(=O)N1Cc1ccccc1Cl (centres undefined) | – | · | · | · | –
CCCc1ccc(C(=O)NNc2ccccc2F)cc1 | 17µM | ? | ? | ? | ·
CCOC(=O)c1cccc(-c2ccc(C=O)o2)c1 | – | – | – | – | –
SMILES | FLuc counter | NPC1 prom act | Rab9 promoter act | ELG1 genotox | SMN2 splice enh
CCCn1c(C)cc(C(=O)CSc2nc3nc(C)cc(C)n3n2)c1C | 21µM | – | – | – | –
CCc1nnc(NC(=O)c2ccc(COc3ccccc3Cl)o2)s1 | – | – | – | – | ·
Cc1cccc(NC(=O)Nc2ccc(C)cc2Br)c1 | ? | ? | ? | ? | 13µM
COc1ccc2c(=O)c(-c3nc(C)cs3)coc2c1 | 0.76µM | 0.63µM | 1.3µM | ? | 4.5µM
CN=C1S/C(=C\c2cn(CC(=O)OC)c3ccccc23)C(=O)N1C | 17µM | – | – | – | –
COc1ccc(-c2ccc(SCC(=O)N3CCOCC3)nn2)cc1 | 10.7µM | – | – | – | –
CC1CCc2c(sc3nnn(CC(=O)Nc4ccc(Cl)cc4)c(=O)c23)C1 (centres undefined) | – | · | · | · | ·
Cc1cc(-n2nc3ccccc3n2)c(O)c([N+](=O)[O-])c1 | – | – | – | – | ·
CCN(CC)CCCN1CC(=O)N2[C@@H](Cc3c([nH]c4ccccc34)C2(C)C)C1=O | – | – | – | – | ·
COc1ccc(C(c2sc3ncnn3c2O)N2CC(C)OC(C)C2)cc1OC (centres undefined) | 19µM | – | – | – | –
C/C(=N\NC(=O)c1cccc(Br)c1)c1ccccn1 | 13µM | – | – | ? | ·
CCCOC(=O)c1ccc(-c2ccc(C=O)o2)cc1 | 13µM | ? | ? | ? | 1.3µM
CCOC(=O)CSc1nc(-c2ccccc2)cc(C(F)(F)F)c1C#N | – | · | · | · | –
